# Laboratory results reported in the supplement of paper PMC11732987, “Enantioselective OTUD7B fragment discovery through chemoproteomics screening and high-throughput optimisation” (Communications Chemistry, 2025).
# Unmarked numbers belong to inactive results.
# How the values were obtained:
# Assay in all cases: log2 ratio of Biotin-Ahx-Ub-VS probe labelling (fragment/DMSO); higher = less target engagement (more negative = stronger competition), active = hit call of the paper (q ≤ 0.05, log2 ratio ≤ -1)
# Details in all cases: compound concentration: 200 uM; treatment time: 3 h
# OTUD6B = target: T1, OTUD6B (UniProt Q8N6M0)
# T1 sequence (whole entry): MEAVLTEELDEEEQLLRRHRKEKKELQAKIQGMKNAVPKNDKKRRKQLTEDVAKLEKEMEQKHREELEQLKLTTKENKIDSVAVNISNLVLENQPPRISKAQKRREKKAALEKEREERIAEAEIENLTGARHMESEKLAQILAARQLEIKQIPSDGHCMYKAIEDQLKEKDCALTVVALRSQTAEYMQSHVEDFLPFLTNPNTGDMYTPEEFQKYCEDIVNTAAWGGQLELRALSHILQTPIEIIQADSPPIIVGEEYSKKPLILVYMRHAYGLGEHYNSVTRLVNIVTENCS
# How it was run: (§1)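 In triplicate, 495 µg of HEK293T lysate per sample was incubated with fragment at 200 µM or vehicle for 3 h. Biotin-Ahx-Ub-VS was then added to 0.5 µM final for 1 h, and labelled DUBs were captured with NeutrAvidin, digested with LysC and trypsin, and measured by diaPASEF LC-MS/MS. Data are average log2 fragment/vehicle ratios by unpaired t-test from global-median-normalised Spectronaut label-free quantities, restricted to proteins with ≥2 unique peptides.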
# OTUD7B = target: T2, OTUD7B (UniProt Q6GQQ9)
# T2 sequence (whole entry): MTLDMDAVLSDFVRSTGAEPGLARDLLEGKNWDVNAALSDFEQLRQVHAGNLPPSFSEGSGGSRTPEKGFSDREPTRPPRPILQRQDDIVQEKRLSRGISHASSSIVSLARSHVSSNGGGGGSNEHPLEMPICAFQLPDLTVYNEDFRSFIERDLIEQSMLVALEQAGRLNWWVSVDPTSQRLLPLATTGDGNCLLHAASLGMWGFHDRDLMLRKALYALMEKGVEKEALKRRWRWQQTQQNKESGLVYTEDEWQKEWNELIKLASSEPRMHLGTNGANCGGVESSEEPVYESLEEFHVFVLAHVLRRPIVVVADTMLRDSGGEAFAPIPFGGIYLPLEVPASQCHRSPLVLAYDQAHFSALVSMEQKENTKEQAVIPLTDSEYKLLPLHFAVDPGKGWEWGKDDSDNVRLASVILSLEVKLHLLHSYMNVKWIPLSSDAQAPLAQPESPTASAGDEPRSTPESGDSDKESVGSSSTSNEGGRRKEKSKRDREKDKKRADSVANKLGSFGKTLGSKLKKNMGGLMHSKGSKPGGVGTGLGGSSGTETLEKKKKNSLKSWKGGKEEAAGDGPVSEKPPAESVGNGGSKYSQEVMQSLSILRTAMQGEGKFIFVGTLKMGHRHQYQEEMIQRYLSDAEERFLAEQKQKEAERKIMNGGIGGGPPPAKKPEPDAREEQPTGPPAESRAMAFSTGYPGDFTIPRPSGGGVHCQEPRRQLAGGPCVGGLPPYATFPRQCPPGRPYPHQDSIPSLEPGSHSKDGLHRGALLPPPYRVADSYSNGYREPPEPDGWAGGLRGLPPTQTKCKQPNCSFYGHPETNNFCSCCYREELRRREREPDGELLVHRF
# How it was run: as §1
# PRPF8 = PRPF8 (UniProt Q6P2Q9)
# How it was run: as §1
# PSMD7 = target: T3, PSMD7 (UniProt P51665)
# T3 sequence (whole entry): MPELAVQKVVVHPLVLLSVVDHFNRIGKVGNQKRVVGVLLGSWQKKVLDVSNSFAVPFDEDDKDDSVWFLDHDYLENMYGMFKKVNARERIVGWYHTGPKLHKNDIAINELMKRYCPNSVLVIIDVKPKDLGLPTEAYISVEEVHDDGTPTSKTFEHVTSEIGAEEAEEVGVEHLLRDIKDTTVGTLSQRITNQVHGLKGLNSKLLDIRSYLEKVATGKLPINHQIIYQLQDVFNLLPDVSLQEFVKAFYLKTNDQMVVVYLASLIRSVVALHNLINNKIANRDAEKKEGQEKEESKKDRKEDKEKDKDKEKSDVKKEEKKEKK
# How it was run: as §1
# UCHL1 = UCHL1 (UniProt P09936)
# Sequence of UCHL1 (P09936 whole entry, looked up): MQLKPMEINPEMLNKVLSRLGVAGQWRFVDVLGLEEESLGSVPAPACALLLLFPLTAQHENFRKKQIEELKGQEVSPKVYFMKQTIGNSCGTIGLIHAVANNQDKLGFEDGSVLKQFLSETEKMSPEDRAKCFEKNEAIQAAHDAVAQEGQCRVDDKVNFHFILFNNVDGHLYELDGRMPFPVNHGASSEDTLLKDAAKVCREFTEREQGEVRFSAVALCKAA
# How it was run: as §1
# UCHL3 = target: T4, UCHL3 (UniProt P15374)
# T4 sequence (whole entry): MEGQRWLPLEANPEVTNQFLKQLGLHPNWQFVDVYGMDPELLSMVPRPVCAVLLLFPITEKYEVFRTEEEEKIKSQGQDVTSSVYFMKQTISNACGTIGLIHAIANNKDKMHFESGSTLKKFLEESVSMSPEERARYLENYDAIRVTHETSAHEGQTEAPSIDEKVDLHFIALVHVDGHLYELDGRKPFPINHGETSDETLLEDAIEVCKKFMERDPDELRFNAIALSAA
# How it was run: as §1
# UCHL5 = target: T5, UCHL5 (UniProt Q9Y5K5)
# T5 sequence (whole entry): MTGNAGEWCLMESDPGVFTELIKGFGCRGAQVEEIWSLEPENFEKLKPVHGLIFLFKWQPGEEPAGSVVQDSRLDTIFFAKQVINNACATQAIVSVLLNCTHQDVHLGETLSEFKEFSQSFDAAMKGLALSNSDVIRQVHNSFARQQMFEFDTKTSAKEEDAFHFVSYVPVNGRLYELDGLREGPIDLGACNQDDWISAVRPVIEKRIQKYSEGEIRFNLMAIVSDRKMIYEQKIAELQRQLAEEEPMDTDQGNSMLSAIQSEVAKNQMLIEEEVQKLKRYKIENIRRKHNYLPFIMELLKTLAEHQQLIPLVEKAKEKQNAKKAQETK
# How it was run: as §1
# USP10 = USP10 (UniProt Q14694)
# Sequence of USP10 (Q14694 whole entry): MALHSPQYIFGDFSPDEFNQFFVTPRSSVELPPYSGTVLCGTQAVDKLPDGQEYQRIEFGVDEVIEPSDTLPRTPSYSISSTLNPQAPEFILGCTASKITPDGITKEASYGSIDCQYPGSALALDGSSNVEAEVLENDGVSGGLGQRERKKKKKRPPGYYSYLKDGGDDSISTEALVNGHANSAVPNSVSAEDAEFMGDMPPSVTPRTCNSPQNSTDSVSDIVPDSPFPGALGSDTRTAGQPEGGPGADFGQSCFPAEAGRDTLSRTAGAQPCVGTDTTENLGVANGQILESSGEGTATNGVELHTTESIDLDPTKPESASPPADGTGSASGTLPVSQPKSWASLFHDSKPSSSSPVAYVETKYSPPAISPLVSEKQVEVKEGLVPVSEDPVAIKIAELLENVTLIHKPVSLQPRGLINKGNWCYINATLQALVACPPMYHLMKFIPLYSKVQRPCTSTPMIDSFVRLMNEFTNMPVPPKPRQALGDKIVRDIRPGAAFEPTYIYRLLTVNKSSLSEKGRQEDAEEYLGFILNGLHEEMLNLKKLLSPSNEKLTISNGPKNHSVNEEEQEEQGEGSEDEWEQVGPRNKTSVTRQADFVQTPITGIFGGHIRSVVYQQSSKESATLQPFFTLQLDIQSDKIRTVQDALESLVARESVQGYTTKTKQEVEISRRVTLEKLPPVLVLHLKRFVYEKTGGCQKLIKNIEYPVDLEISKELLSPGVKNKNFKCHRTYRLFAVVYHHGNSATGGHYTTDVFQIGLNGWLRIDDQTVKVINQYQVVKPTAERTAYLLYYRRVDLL
# How it was run: as §1
# USP15 = target: T6, USP15 (UniProt Q9Y4E8)
# T6 sequence (whole entry): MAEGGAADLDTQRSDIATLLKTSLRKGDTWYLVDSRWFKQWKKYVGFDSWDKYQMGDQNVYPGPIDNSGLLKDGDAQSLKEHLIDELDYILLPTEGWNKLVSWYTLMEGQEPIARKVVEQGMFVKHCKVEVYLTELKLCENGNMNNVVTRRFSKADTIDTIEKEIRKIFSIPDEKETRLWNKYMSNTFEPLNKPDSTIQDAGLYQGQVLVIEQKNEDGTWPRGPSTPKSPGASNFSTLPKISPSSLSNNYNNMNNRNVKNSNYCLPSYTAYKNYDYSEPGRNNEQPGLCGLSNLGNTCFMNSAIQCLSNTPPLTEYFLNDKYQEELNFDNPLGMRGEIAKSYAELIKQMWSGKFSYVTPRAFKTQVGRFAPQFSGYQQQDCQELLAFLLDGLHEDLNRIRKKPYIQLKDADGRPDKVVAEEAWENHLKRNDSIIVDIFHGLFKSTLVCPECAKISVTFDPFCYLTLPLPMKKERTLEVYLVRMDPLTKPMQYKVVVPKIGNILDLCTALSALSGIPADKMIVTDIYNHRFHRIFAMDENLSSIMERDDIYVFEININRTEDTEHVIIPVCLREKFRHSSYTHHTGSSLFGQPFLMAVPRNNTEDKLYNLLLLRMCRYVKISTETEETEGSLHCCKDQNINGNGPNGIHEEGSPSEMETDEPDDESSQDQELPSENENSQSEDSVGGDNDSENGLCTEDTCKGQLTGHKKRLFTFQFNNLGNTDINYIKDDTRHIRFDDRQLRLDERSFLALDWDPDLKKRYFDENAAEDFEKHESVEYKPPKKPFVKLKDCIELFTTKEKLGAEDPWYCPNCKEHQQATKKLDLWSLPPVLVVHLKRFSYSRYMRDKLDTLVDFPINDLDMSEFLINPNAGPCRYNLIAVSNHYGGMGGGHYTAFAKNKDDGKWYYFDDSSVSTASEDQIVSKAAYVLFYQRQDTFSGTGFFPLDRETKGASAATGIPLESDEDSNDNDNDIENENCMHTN
# How it was run: as §1
# USP16 = USP16 (UniProt Q9Y5T5)
# Sequence of USP16 (Q9Y5T5 whole entry, looked up): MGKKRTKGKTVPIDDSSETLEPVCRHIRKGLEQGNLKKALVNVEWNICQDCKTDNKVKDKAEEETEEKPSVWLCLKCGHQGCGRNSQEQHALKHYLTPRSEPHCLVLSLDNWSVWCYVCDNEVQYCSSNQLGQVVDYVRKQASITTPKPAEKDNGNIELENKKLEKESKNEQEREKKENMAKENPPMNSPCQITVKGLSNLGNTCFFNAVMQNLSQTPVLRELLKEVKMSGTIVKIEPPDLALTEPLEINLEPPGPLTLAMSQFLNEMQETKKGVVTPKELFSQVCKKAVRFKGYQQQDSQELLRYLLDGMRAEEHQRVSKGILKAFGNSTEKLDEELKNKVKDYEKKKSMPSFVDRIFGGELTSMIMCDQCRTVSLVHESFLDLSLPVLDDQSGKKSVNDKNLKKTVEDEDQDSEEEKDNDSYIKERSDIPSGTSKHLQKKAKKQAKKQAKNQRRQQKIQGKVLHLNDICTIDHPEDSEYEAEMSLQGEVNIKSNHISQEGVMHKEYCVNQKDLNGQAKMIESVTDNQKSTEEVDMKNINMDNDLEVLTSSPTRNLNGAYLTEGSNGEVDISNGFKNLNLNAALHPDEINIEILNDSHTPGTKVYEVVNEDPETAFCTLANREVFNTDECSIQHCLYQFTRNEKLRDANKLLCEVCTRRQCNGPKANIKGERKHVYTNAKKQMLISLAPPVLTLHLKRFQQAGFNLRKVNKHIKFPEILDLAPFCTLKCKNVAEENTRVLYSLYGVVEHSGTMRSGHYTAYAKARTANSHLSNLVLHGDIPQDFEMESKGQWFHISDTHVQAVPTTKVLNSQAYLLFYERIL
# How it was run: as §1
SMILES,log2 ratio of Biotin-Ahx-Ub-VS probe labelling (OTUD6B),log2 ratio of Biotin-Ahx-Ub-VS probe labelling (OTUD7B),log2 ratio of Biotin-Ahx-Ub-VS probe labelling (PRPF8),log2 ratio of Biotin-Ahx-Ub-VS probe labelling (PSMD7),log2 ratio of Biotin-Ahx-Ub-VS probe labelling (UCHL1),log2 ratio of Biotin-Ahx-Ub-VS probe labelling (UCHL3),log2 ratio of Biotin-Ahx-Ub-VS probe labelling (UCHL5),log2 ratio of Biotin-Ahx-Ub-VS probe labelling (USP10),log2 ratio of Biotin-Ahx-Ub-VS probe labelling (USP15),log2 ratio of Biotin-Ahx-Ub-VS probe labelling (USP16)
CS(=O)(=O)c1ccc(CNC(=O)CCl)cc1,-0.168,-0.575,-0.126,-0.155,-1.33 (active),0.301,-0.165,-0.141,-0.268,-0.251
O=C(CCl)Nc1cccc(NC(=O)c2ccccc2)c1,0.292,-0.595,0.0439,0.102,-1.07 (active),-0.427,0.221,-0.0488,-0.0163,0.163
O=C(CN1CCN(C(=O)CCl)CC1)Nc1cccc(F)c1,-0.321,-0.452,-0.19,-0.137,-1.08 (active),-0.122,-0.336,0.0386,-0.225,-0.245
CN(C(=O)CCl)c1nc2ccccc2s1,-0.243,-0.119,0.183,0.069,-0.925,0.484,-0.343,-0.116,-0.217,0.0425
O=C(CCl)Nc1ccc(Cl)c(F)c1,-0.448,-1.15 (active),0.0807,-0.221,-1.36 (active),-0.216,-0.398,-0.142,-0.331,0.323
Cc1noc(C)c1CNC(=O)CCl,-0.543,-1.46 (active),-0.184,-0.529,-2.12 (active),-0.701,-0.89,-0.261,-0.867,-0.591
O=C(CCl)NCc1cccc(N2CCCC2=O)c1,0.058,-0.585,-0.0281,-0.0566,-0.979,0.302,-0.112,0.0755,0.049,-1 (active)
O=C(CCl)N1CCC(C(=O)N2CCCC2)CC1,-0.427,-0.121,0.0985,0.0529,-1.3 (active),0.284,0.037,-0.257,-0.395,-0.362
C/C(=C\CNC(=O)CCl)c1cnn(C)c1.Cl,-0.0447,-0.863,0.0944,0.0605,-1.27 (active),0.15,-0.0212,-0.19,-0.476,-0.58
CS(=O)(=O)c1ccc(NC(=O)CCl)cc1,-0.109,-0.594,-0.257,0.0407,-1.26 (active),0.206,-0.282,-0.104,-0.136,-0.145
O=C(CCl)Nc1cc2c(cc1Cl)OCCO2,-0.0652,-0.567,0.0189,-0.149,-1.2 (active),0.196,-0.407,-0.000247,-0.202,0.406
CN(Cc1nc2ccccc2[nH]1)C(=O)CCl.Cl,-0.0126,-0.039,0.00724,-0.142,0.185,0.504,-0.121,-0.14,-0.17,-0.572
CC1CN(c2ccc(NC(=O)CCl)cc2)CC(C)O1 (stereo not given),-0.241,-0.313,0.0099,-0.00447,-1.48 (active),0.00853,-0.366,-0.118,-0.153,-0.987
